Assay results taken from PubChem BioAssay (EPA / NIEHS).
Results filed as inconclusive are left out. Active and inactive are the calls of the source. The calls were made as follows, unless noted: active = hit-call score of the fitted dose curve at least 0.9, where 1 is the maximum; inactive = score below 0.9.

What was measured:
[1] = read-out: Interleukin 6 (IL6), IL6 (gene 3569); assay: BSK_BT_xIL6: BioMAP Diversity Plus: BT Assay for Interleukin 6 (IL6) Biomarker Activity (AID 2284228); settings: primary human B cells with PBMC
Procedure, shortened: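 Secreted IL-6 in the primary human B cell plus PBMC system, measured by Luminex at 24 h post-chemical, DMSO as baseline. Alamar Blue viability: 75,000 cells/well, chemical 1 h before SEB/TSST-1 (20 ng/mL each), 90 h, then 6 h dye.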

[2] = read-out: Interleukin 17A (IL17A), IL17A (gene 3605); assay: BSK_BT_xIL17A: BioMAP Diversity Plus: BT Assay for Interleukin 17A (IL17A) Biomarker Activity (AID 2284229); settings: primary human B cells with PBMC
Procedure, shortened: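 Luminex xMAP quantification of secreted IL-17A after 24 h chemical exposure of a primary human B cell/PBMC co-culture. Signal increases fitted relative to DMSO negative control.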

[3] = read-out: Tumor necrosis factor (Homo sapiens) (UniProt P01375); assay: BSK_BT_xTNFa: BioMAP Diversity Plus: BT Assay for Tumor necrosis factor alpha (TNF-alpha) Biomarker Activity (AID 2284230); settings: primary human B cells with PBMC
Procedure, shortened: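 Compounds were added to a B cell plus PBMC co-culture, and after 24 h secreted TNF-alpha was quantified with Luminex xMAP technology, with responses fitted upward from the DMSO control.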

[4] = read-out: Vascular cell adhesion molecule 1 (VCAM1), VCAM1 (gene 7412); assay: BSK_MyoF_VCAM1: BioMAP Diversity Plus: MyoF Assay for Vascular cell adhesion molecule 1 (VCAM1) Biomarker Activity (AID 2284231); settings: primary human lung fibroblasts
Procedure, shortened: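 ELISA readout of VCAM-1 on human lung fibroblast cultures 24 hours after dosing, analyzed for signal gain relative to DMSO. Overt cytotoxicity was checked by sulforhodamine B total-protein staining in parallel cultures.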

[5] = TAMU_HCS_1.5hr_SingleDonor1434_Cytotoxicity: Cytotoxicity Assessment using High-content Screening (HCS) Fluorescent Imaging for the Texas A&M University (TAMU) 1.5-hr Human Induced Pluripotent Stem Cell (iPSC)-derived Cardiotoxicity Assay (AID 2284234; active = hit-call score of the fitted dose curve at least 0.9, where 1 is the maximum)
Procedure, shortened: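 Human iPSC-derived cardiomyocytes dosed at 0.2, 1, 10, 100 uM final (0.5% DMSO) for 90 min at 37 C. Hoechst 33342-stained nuclei counted by 10x high-content imaging; POD is EC10, a 10% drop in total cell count versus DMSO.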

[6] = read-out: Collagen I, COL1A1 (gene 1277); assay: BSK_MyoF_CollagenI: BioMAP Diversity Plus: MyoF Assay for Collagen I Biomarker Activity (AID 2284238); settings: primary human lung fibroblasts
Procedure, shortened: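 Collagen I levels measured by ELISA on human lung fibroblast cultures 24 h post-dosing, with curve fitting in the positive direction relative to DMSO; SRB staining of parallel wells marked cytotoxicity.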

[7] = read-out: Collagen III, COL3A1 (gene 1281); assay: BSK_MyoF_CollagenIII: BioMAP Diversity Plus: MyoF Assay for Collagen III Biomarker Activity (AID 2284239); settings: primary human lung fibroblasts
Procedure, shortened: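 Collagen III biomarker quantified by ELISA in human lung fibroblast cultures 24 h after dosing. Activity fitted in the positive direction against DMSO as baseline.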

[8] = read-out: Interleukin 17F (IL17F), IL17F (gene 112744); assay: BSK_BT_xIL17F: BioMAP Diversity Plus: BT Assay for Interleukin 17F (IL17F) Biomarker Activity (AID 2284243); settings: primary human B cells with PBMC
Procedure, shortened: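 Human B cells co-cultured with PBMC; secreted IL-17F quantified by LumineX xMAP 24 hours after chemical dosing. Activity fitted in the positive direction against DMSO negative control as baseline.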

[9] = read-out: Actin alpha 1 (ACTA1), ACTA1 (gene 58); assay: BSK_MyoF_ACTA1: BioMAP Diversity Plus: MyoF Assay for Actin alpha 1 (ACTA1) Biomarker Activity (AID 2284244); settings: primary human lung fibroblasts
Procedure, shortened: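 Measured by ELISA: alpha-smooth muscle actin in human primary lung fibroblasts 24 h after dosing, with DMSO as baseline and upward signal change as the fitted direction.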

[10] = read-out: Interleukin 2 (IL2), IL2 (gene 3558); assay: BSK_BT_xIL2: BioMAP Diversity Plus: BT Assay for Interleukin 2 (IL2) Biomarker Activity (AID 2284245); settings: primary human B cells with PBMC
Procedure, shortened: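 Secreted interleukin-2 from human B cell/PBMC co-cultures, measured 24 h post-dosing by Luminex multiplex immunoassay. Upward-direction curve fitting against DMSO baseline.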

[11] = read-out: Basic fibroblast growth factor (bFGF), FGF2 (gene 2247); assay: BSK_MyoF_bFGF: BioMAP Diversity Plus: MyoF Assay for Basic fibroblast growth factor (bFGF) Biomarker Activity (AID 2284246); settings: primary human lung fibroblasts
Procedure, shortened: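 In this multiplexed cell system, lung fibroblasts (human primary) receive test chemical for 24 h before ELISA detection of bFGF; DMSO defines baseline and the analysis direction is positive.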

[12] = read-out: Collagen IV, COL4A1 (gene 1282); assay: BSK_MyoF_CollagenIV: BioMAP Diversity Plus: MyoF Assay for Collagen IV Biomarker Activity (AID 2284247); settings: primary human lung fibroblasts
Procedure, shortened: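 Activity is scored as a signal increase over DMSO in an ELISA for Collagen IV, measured on human lung fibroblasts at 24 h after chemical treatment. Cytotoxicity is checked in parallel cultures by sulforhodamine B total-protein staining.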

[13] = UKN4_HCS_LUHMES_cell_viability: Viability Assessment in the University of Konstanz (UKN) Leist Lab Neurite Outgrowth Assay in human LUHMES cells (UKN4) (AID 2284232)
Procedure, shortened: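 Human dopaminergic-model LUHMES neurons were exposed to chemicals for 24 h after a 2-day differentiation. Viability was scored by imaging Hoechst H-33342 staining, with activity fitted in both directions relative to DMSO controls.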

[14] = UKN2_HCS_IMR90_cell_viability: Viability Assessment in the University of Konstanz (UKN) Leist Lab Neural Crest Cell Migration Assay in human induced IMR90 Pluripotent Stem Cells (UKN2) (AID 2284233);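 also: viability of neural crest cells differentiated from IMR90 iPSC measured by calcein-AM fluorescence imaging; cells exposed to compound for 24 h after a 24 h migration phase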
Procedure, shortened: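 Neural crest cells derived from IMR90 iPSC migrate into a stopper-free zone for 24 h in EGF/FGF medium, then are exposed to compound for 24 h. Viability assessed by calcein-AM and Hoechst staining with high-content imaging, fitted bidirectionally versus DMSO.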

[15] = CCTE_Mundy_HCI_Cortical_NOG_NeuronCount: CCTE's Neurite Outgrowth Assay in rat cortical cells for Neuron Count, Mundy Lab (AID 2284236; active = hit-call score of the fitted dose curve at least 0.9, where 1 is the maximum;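 also: neurons counted by imaging betaIII-tubulin and Hoechst stained cortical cells; cells exposed to compound for about 48 hours before fixation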)
Procedure, shortened: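 Read-out: neuron number by high-content imaging of betaIII-tubulin (Alexa Fluor-488) and Hoechst-labelled rat primary cortical cells.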

[16] = CCTE_Mundy_HCI_Cortical_NOG_BPCount: CCTE's Neurite Outgrowth Assay in rat cortical cells for Branch Point Count, Mundy Lab (AID 2284237);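 also: branch points counted about two days after chemical exposure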
Procedure, shortened: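 Measured 50.33 h after dosing, this morphology endpoint uses rat primary cortical cultures labelled for betaIII-tubulin. Branch points are quantified by high-content imaging, with DMSO as negative control and baseline.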

[17] = CCTE_Mundy_HCI_hNP1_Casp3_7: CCTE's Caspase-Glo 3/7 Assay in human neuroprogenitor cells for Apoptosis, Mundy Lab (AID 2284240)
Procedure, shortened: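 Luminescent caspase-3/7 readout, 26.5 h post-dose, in human neural progenitor cells from WA09 embryonic stem cells. Cells grew 40–44 h at 37 °C, 5% CO2 before chemical addition. Activity analysed as signal increase over DMSO baseline.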

[18] = CCTE_Mundy_HCI_hNP1_CellTiter: CCTE's Cell Titer-Glo 2 Assay in human neuroprogenitor cells for Viability, Mundy Lab (AID 2284241; active = hit-call score of the fitted dose curve at least 0.9, where 1 is the maximum;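 also: a hit is a drop in ATP luminescence versus DMSO meaning reduced viability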)
Procedure, shortened: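 Viability read as luminescent ATP content (CellTiter-Glo, 30 min room temperature) twenty-four hours after dosing, relative to DMSO. Cells: WA09-derived hNP1 neuroprogenitors on poly-L-ornithine/laminin, plated 40 to 44 hours before chemical.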

[19] = CCTE_Mundy_HCI_Cortical_Synap_Neur_Matur_NeuronCount: CCTE's Synaptogenesis and Neurite Maturation Assay in rat cortical cells for Neuron Count, Mundy Lab (AID 2284242; active = hit-call score of the fitted dose curve at least 0.9, where 1 is the maximum)
Procedure, shortened: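 Imaging-based neuron count in rat cortical cultures after chemical exposure from DIV 7 to DIV 12, with AraC added at DIV 5. Activity is fitted relative to DMSO.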

[20] = TAMU_PeakParms_SingleDonor1434_QT: Texas A&M University (TAMU) 1.5-hr Human Induced Pluripotent Stem Cell (iPSC)-derived Cardiomyocytes Calcium (Ca+2) Flux Assay for Cardiotoxicity: QT (decay-rise ratio) (AID 2284235; active = hit-call score of the fitted dose curve at least 0.9, where 1 is the maximum)
Procedure, shortened: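 iPSC-derived cardiomyocytes (single donor 1434) dosed at 0.2, 1, 10, 100 uM final in 0.5% DMSO, 90 min at 37C. Ca2+ flux fluorescence decay/rise ratio; EC05 (5% increase versus DMSO) as POD, excluding beat-arrest and severe-notch data.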

Measured: AC50

Sequence of Tumor necrosis factor (Homo sapiens) (P01375 whole entry, looked up): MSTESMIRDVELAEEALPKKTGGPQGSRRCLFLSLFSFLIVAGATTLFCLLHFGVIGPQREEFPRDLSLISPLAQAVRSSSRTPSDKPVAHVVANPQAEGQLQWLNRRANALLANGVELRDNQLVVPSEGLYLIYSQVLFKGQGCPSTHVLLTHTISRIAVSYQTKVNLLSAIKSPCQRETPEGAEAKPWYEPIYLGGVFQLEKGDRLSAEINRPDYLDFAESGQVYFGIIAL

ClC(Cl)=C(Cl)C(Cl)=C(Cl)Cl
active: [1] 11.8 µM | [6] 29.7 µM | [7] 3.97 µM | [9] 3.97 µM
inactive: [2] | [3] | [4] | [5] | [8] | [10] | [11] | [12]

CC(=O)C(Cl)C(=O)N(C)C (centres undefined)
inactive: [2] | [4] | [6] | [7] | [9] | [11] | [12]
active: [1] 27.9 µM | [3] 29.6 µM | [8] 28.8 µM | [10] 34.4 µM

COC[C@H](C)N(C(=O)CCl)c1c(C)csc1C
inactive: [1] | [2] | [3] | [4] | [6] | [7] | [8] | [9] | [10] | [11] | [12]

CCCCCCCCC(=O)NCc1ccc(O)c(OC)c1
inactive: [1] | [2] | [3] | [4] | [6] | [7] | [8] | [9] | [10] | [11] | [12]

O=C1C2(Cl)C3(Cl)C4(Cl)C(Cl)(Cl)C5(Cl)C3(Cl)C1(Cl)C5(Cl)C24Cl (centres undefined)
active: [13] 7.53 µM | [14] 3.06 µM | [15] 15 µM | [16] 7.19 µM | [17] 20.1 µM | [18] 23.5 µM
inactive: [19]

C(=NC1CCCCC1)=NC1CCCCC1
active: [1] 9.07 µM | [2] 6.39 µM | [3] 10.9 µM | [4] 11.8 µM | [6] 5.82 µM | [7] 7.83 µM | [8] 13.4 µM | [9] 7.21 µM | [10] 10.7 µM | [11] 11.9 µM | [12] 12.4 µM

CC(C)CCCCCCOC(=O)c1ccccc1C(=O)OCCCCCCC(C)C
inactive: [1] | [2] | [3] | [4] | [6] | [7] | [8] | [9] | [10] | [11] | [12]

CCSC(C)CC1CC(=O)C(C(CC)=NOC/C=C/Cl)=C(O)C1 (centres undefined)
inactive: [1] | [2] | [3] | [4] | [6] | [7] | [8] | [9] | [10] | [11] | [12]

COP(=S)(OC)Oc1c(Cl)cc(C)cc1Cl
active: [2] 10.7 µM
inactive: [1] | [3] | [4] | [6] | [7] | [8] | [9] | [10] | [11] | [12]

CC(C)(C)c1cc(O)ccc1O
active: [5] 50 µM
inactive: [20]

Nc1cccc2ccccc12
active: [7] 14.5 µM
inactive: [1] | [2] | [3] | [4] | [6] | [8] | [9] | [10] | [11] | [12]
